Most compounds without a hit are left out; they make up all but 3.3% or so of the library.
BRCT PPI green: qHTS Assay for Inhibitors of BRCT-Phosphoprotein Interaction (Green Fluorophore) | Potency, µM (titrated, usually from 76.9 µM), usual class: inhibitors | hit rate 0.05% among 75,000 | BRCA1 BRCT-phosphopeptide binding, green fluorescence polarization | AID 875, 2007
Target sequence (P38398 whole entry, looked up): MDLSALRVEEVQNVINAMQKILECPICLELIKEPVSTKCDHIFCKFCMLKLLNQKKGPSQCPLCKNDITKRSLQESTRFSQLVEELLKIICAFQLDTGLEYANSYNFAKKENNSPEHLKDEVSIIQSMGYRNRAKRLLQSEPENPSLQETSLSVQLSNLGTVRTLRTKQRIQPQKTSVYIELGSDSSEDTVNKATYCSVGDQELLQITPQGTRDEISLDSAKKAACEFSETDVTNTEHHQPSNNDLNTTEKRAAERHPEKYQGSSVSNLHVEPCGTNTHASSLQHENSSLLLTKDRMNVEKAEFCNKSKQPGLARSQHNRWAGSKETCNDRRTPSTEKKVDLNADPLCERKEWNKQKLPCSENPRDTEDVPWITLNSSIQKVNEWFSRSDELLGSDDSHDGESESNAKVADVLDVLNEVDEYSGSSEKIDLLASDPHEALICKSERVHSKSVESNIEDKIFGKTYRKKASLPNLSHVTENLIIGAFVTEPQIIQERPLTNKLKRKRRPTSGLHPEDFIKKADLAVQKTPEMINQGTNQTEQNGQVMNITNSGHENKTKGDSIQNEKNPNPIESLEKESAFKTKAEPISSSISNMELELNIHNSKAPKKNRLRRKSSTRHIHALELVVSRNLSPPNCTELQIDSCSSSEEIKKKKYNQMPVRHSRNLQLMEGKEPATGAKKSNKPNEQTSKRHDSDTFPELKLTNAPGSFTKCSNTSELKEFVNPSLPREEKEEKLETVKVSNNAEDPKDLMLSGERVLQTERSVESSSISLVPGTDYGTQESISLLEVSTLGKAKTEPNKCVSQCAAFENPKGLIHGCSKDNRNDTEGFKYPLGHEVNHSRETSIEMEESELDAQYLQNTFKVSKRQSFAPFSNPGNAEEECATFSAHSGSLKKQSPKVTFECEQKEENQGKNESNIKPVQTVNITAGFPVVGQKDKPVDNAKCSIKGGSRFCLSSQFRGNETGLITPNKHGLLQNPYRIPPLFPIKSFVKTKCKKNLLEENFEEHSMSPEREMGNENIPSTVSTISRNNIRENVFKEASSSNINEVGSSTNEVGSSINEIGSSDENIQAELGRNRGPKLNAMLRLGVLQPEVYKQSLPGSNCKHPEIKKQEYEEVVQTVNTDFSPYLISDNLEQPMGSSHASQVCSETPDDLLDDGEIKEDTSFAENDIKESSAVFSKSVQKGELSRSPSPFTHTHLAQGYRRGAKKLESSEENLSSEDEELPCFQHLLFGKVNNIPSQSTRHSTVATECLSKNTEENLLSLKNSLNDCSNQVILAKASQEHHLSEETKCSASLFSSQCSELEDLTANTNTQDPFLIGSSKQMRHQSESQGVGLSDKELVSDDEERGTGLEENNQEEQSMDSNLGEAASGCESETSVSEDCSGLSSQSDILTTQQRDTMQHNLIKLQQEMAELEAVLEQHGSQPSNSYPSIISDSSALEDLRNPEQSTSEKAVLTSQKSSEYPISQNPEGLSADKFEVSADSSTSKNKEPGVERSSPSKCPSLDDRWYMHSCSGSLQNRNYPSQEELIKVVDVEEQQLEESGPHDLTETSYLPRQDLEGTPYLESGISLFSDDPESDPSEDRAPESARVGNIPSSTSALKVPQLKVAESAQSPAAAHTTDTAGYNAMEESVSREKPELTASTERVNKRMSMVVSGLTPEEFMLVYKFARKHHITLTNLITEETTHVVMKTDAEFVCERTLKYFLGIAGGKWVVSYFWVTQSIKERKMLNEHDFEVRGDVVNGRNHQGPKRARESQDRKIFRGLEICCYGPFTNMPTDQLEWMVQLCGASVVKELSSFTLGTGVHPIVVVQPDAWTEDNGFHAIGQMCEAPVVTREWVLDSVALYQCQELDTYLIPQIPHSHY
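Compounds were incubated for 12 min at room temperature with a complex of 100 nM fluorescein-tagged pBACH1 decapeptide and 250 nM His-tagged BRCT protein. Buffer was phosphate pH 7.3 with EDTA, DTT and Tween 20. Disruption of binding lowers the polarization signal.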
Hsp90 Hop PPI: qHTS Assay for Disrupters of an Hsp90 Co-Chaperone Interaction | Hsp90 C-terminal peptide / TPR2A (Hop) interaction, human | AlphaScreen TPR2A-His6 binding biotin-Hsp90 C-terminal peptide | Potency, µM (series often up to 57 µM) | hit rate 0.44% among 71,000; active = well fitted curve in either direction with a large enough effect; inconclusive = small, poorly fitted or top-dose-only effect, or another doubt
HEK293 cAMP cs: qHTS Assay for Agonists of the Thyroid Stimulating Hormone Receptor: Activators of Intracellular cAMP Concentrations in Parental HEK 293; hit rate 2.5% among 73,000; parental HEK293 CNG cAMP sensor, membrane potential fluorescence; Potency, µM (top dose mostly 57.1 µM), usual class: activators; note: nearly all actives have a fitted effect of over 55% in size
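Counterscreen for endogenous-receptor signalling: CNG-channel HEK 293 cells report cAMP rise by membrane depolarization. After 60 min dye equilibration with 100 uM RO 20-1724, compounds incubated 30 min before bottom-read fluorescence at 590 nm.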
TSHR ag: qHTS Assay for Agonists of the Thyroid Stimulating Hormone Receptor; HEK293-CNG-TSHR cells (CNG channel as cAMP sensor), membrane potential dye, cAMP; Potency, µM (doses to about 57.1 µM), most hits filed as activators; hit rate 0.48% among 73,000; AID 926, 2007; active = well fitted activation curve with a large enough effect in the main read-out, with a control signal flat, not every such curve was filed as active; inconclusive = small, poorly fitted or top-dose-only effect, or a change in a side signal; inactive = no such curve, though single readings can be large or run the other way; reference of the percent scale not stated here;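 note: the control signal comes from parental cells without the receptor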
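HEK 293 cells stably expressing TSHR and a modified CNG channel, with CNG-only parental cells as counterscreen, were preloaded 60 min at room temperature with membrane potential dye containing 100 uM RO 20-1724. Compound exposure was 30 min, and depolarization was read as fluorescence at 590 nm.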
TsaE inh: qHTS Assay for Inhibitors of YjeE; tRNA threonylcarbamoyladenosine biosynthesis protein TsaE (Escherichia coli (strain …; purified YjeE enzyme, qHTS inhibition assay; Potency, µM; hit rate 0.05% among 71,000
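Purified YjeE (10 uM) with BODIPY Texas Red-labeled ADP probe (2 uM); compounds pin-transferred, 15 min at room temperature. Binding inhibition read as decreased fluorescence polarization; ADP titration as control.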
BRCT inh red: qHTS Assay for Inhibitors of BRCT-Phosphoprotein Interaction (Red Fluorophore). Breast cancer type 1 susceptibility protein (Homo sapiens), P38398. BRCT-phosphopeptide binding, red fluorescence polarization. Potency, µM (titrated, usually from 76.9 µM), actives largely listed as inhibitors. hit rate 0.03% among 75,000. AID 892, 2007
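Rhodamine-labelled pBACH1 10-mer (100 nM) bound to BRCT domain (100 nM) at pH 7.3; compounds incubated 12 min room temperature, polarization read. Free peptide defines full inhibition; unlabelled decapeptide titrated as control.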
Hits are given with their value; i = inactive; ? = inconclusive; nt = no result shown; ! = not active in a repeat; [ ] = remark or other dose. Unless noted, calls come from the whole dose curve; as a rule, active = well fitted curve in the direction sought with a large enough effect; inconclusive = small, poorly fitted or top-dose-only effect, or another doubt; inactive = no such curve, though single readings can be large; an effect the other way counts as inactive or inconclusive.

SMILES | BRCT PPI green | Hsp90 Hop PPI | HEK293 cAMP cs | TSHR ag | TsaE inh | BRCT inh red
O=C(NCCN1CCOCC1)c1ccc(-n2c(=O)c(=O)[nH]c3ccccc32)cc1 | i | nt | i | i | nt | i
Br/C(=N\Nc1nn[nH]n1)c1ccncc1 | i[15.4 µM] | i[11 µM] | i[11.4 µM] | i[11.4 µM] | i | i[15.4 µM]
COc1ccc(C)cc1NC(=O)CN1CCN(c2ccccc2F)CC1 | i | i | 16µM | ? | i | i
COC(=O)c1ccccc1NC(=O)CN1CCN(C23CC4CC(CC(C4)C2)C3)CC1 | i | i | 7.94µM | ? | i | i
CC(C)(C)n1nnnc1C(c1cccs1)N(Cc1ccccc1)Cc1cccnc1 (configuration not stated) | i | i | 16µM | ? | i | i
O=C(CCN1CCN(c2ccc(Cl)cc2)CC1)Nc1ccccc1F | i | i | 25µM | ? | i | i
O=C(NCc1ccco1)C1CCN(C(=O)c2cc3sccc3n2Cc2ccc(F)cc2)CC1 | i | i | i | 20µM | i | i
COc1ccccc1-c1nccc(NCc2cccs2)n1 | i | i | ? | ? | i | i
CCCOc1ccc(C2C(C(=O)OC)=CN(CCOC)C=C2C(=O)OC)cc1 | i | i | 25µM | ? | i | i
O=C1OC2(c3cc(Br)c(O)c(Br)c3Oc3c2cc(Br)c(O)c3Br)c2c(Cl)c(Cl)c(Cl)c(Cl)c21 | ? | ? | 15.8µM | ? | 39.8µM | 2.51µM
C=C(C)C(=O)OCCCCCC | i | i | i | ? | i | i
COc1cccc(Cn2c(=O)c(-c3cccs3)nc3cnc(Nc4cccc(OC)c4)nc32)c1 | ? | 7.94µM | ? | ? | i | i
CCn1nnc(NC(=O)c2ccccc2Br)n1 | i | i | 31.6µM | ? | i | i
CCNc1nc(NC(C)C)nc(N(C#N)CCOc2ccc(Cl)cc2Cl)n1 | i | i | 32µM | ? | i | i
CN(C)c1ccc(-c2nc(NCCc3cnc[nH]3)c3ccccc3n2)cc1 | i | i | i | ? | i | i
O=C1C(SCCO)=C(SCCO)C(=O)c2ccccc21 | i | ? | 25.1µM! | ? | i | i
COc1ccc([C@@H]2OC[C@]3(COC(C)=O)[C@H](C)C=C(C)[C@@H]2[C@H]3C)cc1 | nt | ? | ? | ? | i | nt
O=C(O)COc1ccc(Br)cc1/C=N/O | i | i[11 µM] | ? | ? | i | i
CC(C)CCNC(=O)C1CCN(S(=O)(=O)c2ccc3c(c2)CCC(=O)N3)CC1 | i | i | 6.31µM | ? | i | i
O=C(c1cc(C(F)(F)F)cc(C(F)(F)F)c1)N1CCC2(CC1)CCN(c1ccncc1)CC2 | i | i | 3.2µM | ? | i | i
O=C(C1CC1)N1CCc2cc(Br)cc(S(=O)(=O)N3CCN(c4ccccn4)CC3)c21 | i | i | 16µM | ? | i | i
Cc1nnc(SCc2nnc(-c3ccccc3)o2)n(N)c1=O | i | i | i | i | i | i
CCCn1c(=O)c(C(=O)NCc2ccncc2)c(O)c2ccccc21 | i | i | ? | ? | i | i
Cc1nc2ncnn2c(N2CCN(C(c3ccccc3)c3ccccc3)CC2)c1C | i | ? | 32µM | ? | ? | i
CC(c1ccco1)N(C(=O)COc1ccc(Cl)cc1Cl)c1ccccn1 (configuration not stated) | i | i | 25.1µM | ? | i | i
SMILES | BRCT PPI green | Hsp90 Hop PPI | HEK293 cAMP cs | TSHR ag | TsaE inh | BRCT inh red
O=C(O)C[C@@H]1CCCc2ccccc2[C@H]1O | i | i | ? | ? | i | i
CCc1c(C)c2ccc(OCC(=O)OC(C)C)c(C)c2oc1=O | i | i | 25.1µM | ? | i | i
CCCCn1c(SCC(=O)c2cc(OC)ccc2OC)nc2cc(S(N)(=O)=O)ccc21 | i | i | 25µM | ? | i | i
Cn1c(SCc2c(Cl)cccc2Cl)nnc1-c1cccs1 | i | i | 13µM | ? | i | i
COc1ccc(-n2c(Cc3cccn3C)nnc2SCC(=O)Nc2ccccc2C)cc1 | i | i[2.3 µM] | i | i | i | i
O=C(c1cn(-c2ccccc2)nc1-c1ccc(Cl)s1)N1CCOCC1 | i | i | i | 25µM | i | i
O=C(Cl)c1cccc([N+](=O)[O-])c1 | i | i | i | ? | i | i
COc1ccc(Nc2ncc3nc(-c4cccs4)c(=O)n(Cc4cccc(OC)c4)c3n2)cc1 | i | i | i | i | i | i
O=C(Nc1ccccn1)c1cccc(S(=O)(=O)N2CCOCC2)c1 | i | i | i | i | i | i
CCc1c(C)c2ccc(OCC(=O)N(C)C)c(C)c2oc1=O | i | i | i | i | i | i
COc1ccc(OC)c(S(=O)(=O)n2ccnc2)c1 | i | i | i | i | i | i
O=C1C(Cl)=C(NC2CCc3ccccc32)C(=O)c2ncccc21 (configuration not stated) | i | ? | i | ? | i | i
COC(=O)c1cc2c(s1)-c1ccccc1OC2 | i | ? | i | nt | i | i
Cc1cc(-c2ccccc2)c(C#N)c(SCC(N)=O)n1 | i | i | i | i | i | i
Cc1ccc(-c2nn3c(-c4ccco4)nnc3c3ccccc23)cc1S(=O)(=O)NCC1CCCO1 (configuration not stated) | i | i | 20µM | ? | i | i
O=C(O)c1cc(S(=O)(=O)Nc2ccc(O)cc2)ccc1Cl | i | nt | i | i | nt | i
COCC(=O)N1CCC2(CC1)CN(c1ccc(-c3ccccc3)cc1)C2 | i | i | i | i | i | i
CCOc1ccccc1C(=O)Nc1cc(OC)ccc1OC | i | nt | 25µM | ? | nt | i
CC(C)(C)c1onc(OCP(=O)(O)O)c1C[C@@H](N)C(=O)O | i | i | i | i | i | i
COc1ccc(C/C(O)=C(\C#N)c2nc3ccccc3s2)cc1 | i | i | 32µM | ? | i | i
C[C@H](O)[C@H](O)[C@@H](O)c1cnc2nc(N)[nH]c(=O)c2n1 | nt | i | i | i | i | nt
Cc1noc(C)c1COC(=O)c1ccccc1Oc1ccccc1 | i | i | 32µM | ? | i | i
O=C(c1cnn2c(C(F)(F)F)cc(-c3ccco3)nc12)N1CCCCCC1 | i | i | 32µM | ? | i | i
CC(=O)C(Sc1ccc2nnc(-c3ccc(C)cc3)n2n1)C(C)=O | i | i | i | i | i | i
COc1ccc(-n2c(COc3ccccc3)nnc2SCc2ccc(C#N)cc2)cc1 | i | i | i | i | i | i
